Assay results published in PubChem BioAssay.
Active and inactive are the calls of the source.

What was measured:
[1] = binders of probe aFSTL3 on microarray, primary screen, stem cell growth factor project, biochemical, small-molecule microarray, fluorescence 635/667 (AID 1064); conditions: higher = more signal;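 further: measures binding of the biotinylated anti-FSTL3 antibody to printed compounds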
[2] = binders from COS7 lysate, DM2A8 probe, primary screen, torsin A project, cell lysate, small-molecule microarray, fluorescence 635/667 (AID 1065); conditions: higher = more signal, COS7 lysate expressing mutant human TOR1A
[3] = binders of probe aFGF2 on microarray, primary screen, stem cell growth factor project, biochemical, small-molecule microarray, fluorescence 635/667 (AID 1067); conditions: higher = more signal;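 further: measures binding of biotinylated aFGF2 protein to printed compounds on slides; z-score merges feature fluorescence and signal-to-noise across triplicate slides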
[4] = binders of probe aFGF10 on microarray, primary screen, stem cell growth factor project, biochemical, small-molecule microarray, fluorescence 635/667 (AID 1071); conditions: higher = more signal;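 further: score merges 667 nm spot intensity and signal to noise from triplicate slides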
[5] = molecular target: Neurogenic locus notch homolog protein 2 (Homo sapiens) (UniProt Q04721); test: Notch2 binders on small-molecule microarrays, primary screen, biochemical, small-molecule microarray, 635 nm fluorescence, stem cell growth factors (AID 1073); conditions: Notch2 binding, higher = more signal
[6] = molecular target: Pro-neuregulin-1, membrane-bound isoform (Homo sapiens) (UniProt Q02297); test: NRG1 binders on small-molecule microarrays, primary screen, psychiatric disease protein project, biochemical, small-molecule microarray, fluorescence 635/667 (AID 1075); conditions: NRG1 binding, 635 nm fluorescence, higher = more signal;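 further: score combines 667 nm spot fluorescence with signal to noise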
[7] = tested on: Neuregulin-1 EGF-like domain; test: binders of neuregulin-1 EGF-like domain, primary screen, biochemical, small-molecule microarray, 635 nm fluorescence (AID 1081); conditions: small-molecule microarray binding, higher = more signal;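 further: binding of the protein to compounds printed on small-molecule microarray slides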
[8] = FRG1 promoter luciferase signal modulators, primary screen, FRG1 inhibition for FSHD, cell-based, C2C12 myotubes, firefly/Renilla luciferase, luminescence (AID 1084); conditions: higher = more signal, called active from +8 up or from −8 down
[9] = binders of probe aFST on microarray, primary screen, stem cell growth factor project, biochemical, small-molecule microarray, fluorescence 635/667 (AID 1086); conditions: higher = more signal;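 further: score merges 667 nm fluorescence with signal-to-noise of each printed compound spot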
[10] = binders of probe aHhip on microarray, primary screen, stem cell growth factor project, biochemical, small-molecule microarray, fluorescence 635/667 (AID 1087); conditions: higher = more signal;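 further: score merges spot fluorescence at 667nm with spot signal to noise ratio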
[11] = tested on: PRMT1 (protein arginine N-methyltransferase 1); test: PRMT1 binders on small-molecule microarrays, primary screen, biochemical, small-molecule microarray, 635 nm fluorescence (AID 1088); conditions: small-molecule microarray binding, higher = more signal;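 further: binding of Prmt1 protein to compounds spotted on small-molecule microarray slides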
[12] = yeast growth modulation, basal conditions, primary screen, YJM789 clinical isolate, OD600, 24 h (AID 1089);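 further: growth of clinical yeast isolate S. cerevisiae YJM 789 seeded 1000 cells per well; test concentration not given here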; conditions: S. cerevisiae YJM789 growth, higher = more signal, called active from +8 up or from −8 down
[13] = fission yeast growth modulation, primary screen, strain 972, OD600, 24 h, no modulator (AID 1090);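 further: basal condition with compound alone and no growth modifier present; test concentration not given here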; conditions: S. pombe 972 growth, higher = more signal, called active from +8 up or from −8 down
[14] = S. cerevisiae growth modulation with rapamycin, primary screen, strain BY4716, OD600, 96 h (AID 1091); conditions: higher = more signal, called active from +8 up or from −8 down; further: test concentration not given here
[15] = molecular target: Torsin-1A-interacting protein 2 (Homo sapiens) (UniProt Q8NFQ8); test: LULL1 binders on small-molecule microarray, primary screen, cell lysate, human LULL1 lysate, 635/667 nm fluorescence (AID 1092); conditions: hLULL1 lysate binding, 635 nm fluorescence, higher = more signal;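 further: probe is lysate of COS7 cells overexpressing human LULL1; score merges per-feature 667 nm fluorescence with signal-to-noise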
[16] = E. coli growth modulation, two-sided OD650, primary screen, E. coli filamentation project, strain DRC41, 24 h (AID 1093); conditions: OD650, 24 h, higher = more signal, called active from +8 up or from −8 down;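 further: MC1000 strain lacking acrAB efflux and sulA so SOS filamentation is blocked; test concentration not given here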
[17] = small-molecule microarray binders of probe aLefty2, primary screen, biochemical, biotinylated probe, 635/667 nm fluorescence (AID 1094); conditions: higher = more signal;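 further: score merges spot fluorescence near 667 nm with spot signal-to-noise ratio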
[18] = tested on: Noggin (protein binding on small-molecule microarray); test: Noggin binders on small-molecule microarray, primary screen, biochemical, 635/667 nm fluorescence (AID 1095); conditions: 635 nm fluorescence, higher = more signal;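 further: score merges 667 nm feature fluorescence with signal to noise over triplicate slides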
[19] = molecular target: Neurogenic locus notch homolog protein 3 (Homo sapiens) (UniProt Q9UM47); test: NOTCH3 binders on small-molecule microarray, primary screen, biochemical, 635/667 nm fluorescence (AID 1096); conditions: NOTCH3 binding, 635 nm fluorescence, higher = more signal
[20] = small-molecule microarray binders of probe aEGFR, primary screen, biochemical, biotinylated probe, 635/667 nm fluorescence (AID 1097); conditions: higher = more signal;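 further: probe is a biotinylated anti-EGFR antibody binding compounds printed on slides; score combines fluorescence near 667 nm and signal to noise of each spot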

Sequence of Neurogenic locus notch homolog protein 2 (Homo sapiens) (Q04721 whole entry, looked up, canonical isoform): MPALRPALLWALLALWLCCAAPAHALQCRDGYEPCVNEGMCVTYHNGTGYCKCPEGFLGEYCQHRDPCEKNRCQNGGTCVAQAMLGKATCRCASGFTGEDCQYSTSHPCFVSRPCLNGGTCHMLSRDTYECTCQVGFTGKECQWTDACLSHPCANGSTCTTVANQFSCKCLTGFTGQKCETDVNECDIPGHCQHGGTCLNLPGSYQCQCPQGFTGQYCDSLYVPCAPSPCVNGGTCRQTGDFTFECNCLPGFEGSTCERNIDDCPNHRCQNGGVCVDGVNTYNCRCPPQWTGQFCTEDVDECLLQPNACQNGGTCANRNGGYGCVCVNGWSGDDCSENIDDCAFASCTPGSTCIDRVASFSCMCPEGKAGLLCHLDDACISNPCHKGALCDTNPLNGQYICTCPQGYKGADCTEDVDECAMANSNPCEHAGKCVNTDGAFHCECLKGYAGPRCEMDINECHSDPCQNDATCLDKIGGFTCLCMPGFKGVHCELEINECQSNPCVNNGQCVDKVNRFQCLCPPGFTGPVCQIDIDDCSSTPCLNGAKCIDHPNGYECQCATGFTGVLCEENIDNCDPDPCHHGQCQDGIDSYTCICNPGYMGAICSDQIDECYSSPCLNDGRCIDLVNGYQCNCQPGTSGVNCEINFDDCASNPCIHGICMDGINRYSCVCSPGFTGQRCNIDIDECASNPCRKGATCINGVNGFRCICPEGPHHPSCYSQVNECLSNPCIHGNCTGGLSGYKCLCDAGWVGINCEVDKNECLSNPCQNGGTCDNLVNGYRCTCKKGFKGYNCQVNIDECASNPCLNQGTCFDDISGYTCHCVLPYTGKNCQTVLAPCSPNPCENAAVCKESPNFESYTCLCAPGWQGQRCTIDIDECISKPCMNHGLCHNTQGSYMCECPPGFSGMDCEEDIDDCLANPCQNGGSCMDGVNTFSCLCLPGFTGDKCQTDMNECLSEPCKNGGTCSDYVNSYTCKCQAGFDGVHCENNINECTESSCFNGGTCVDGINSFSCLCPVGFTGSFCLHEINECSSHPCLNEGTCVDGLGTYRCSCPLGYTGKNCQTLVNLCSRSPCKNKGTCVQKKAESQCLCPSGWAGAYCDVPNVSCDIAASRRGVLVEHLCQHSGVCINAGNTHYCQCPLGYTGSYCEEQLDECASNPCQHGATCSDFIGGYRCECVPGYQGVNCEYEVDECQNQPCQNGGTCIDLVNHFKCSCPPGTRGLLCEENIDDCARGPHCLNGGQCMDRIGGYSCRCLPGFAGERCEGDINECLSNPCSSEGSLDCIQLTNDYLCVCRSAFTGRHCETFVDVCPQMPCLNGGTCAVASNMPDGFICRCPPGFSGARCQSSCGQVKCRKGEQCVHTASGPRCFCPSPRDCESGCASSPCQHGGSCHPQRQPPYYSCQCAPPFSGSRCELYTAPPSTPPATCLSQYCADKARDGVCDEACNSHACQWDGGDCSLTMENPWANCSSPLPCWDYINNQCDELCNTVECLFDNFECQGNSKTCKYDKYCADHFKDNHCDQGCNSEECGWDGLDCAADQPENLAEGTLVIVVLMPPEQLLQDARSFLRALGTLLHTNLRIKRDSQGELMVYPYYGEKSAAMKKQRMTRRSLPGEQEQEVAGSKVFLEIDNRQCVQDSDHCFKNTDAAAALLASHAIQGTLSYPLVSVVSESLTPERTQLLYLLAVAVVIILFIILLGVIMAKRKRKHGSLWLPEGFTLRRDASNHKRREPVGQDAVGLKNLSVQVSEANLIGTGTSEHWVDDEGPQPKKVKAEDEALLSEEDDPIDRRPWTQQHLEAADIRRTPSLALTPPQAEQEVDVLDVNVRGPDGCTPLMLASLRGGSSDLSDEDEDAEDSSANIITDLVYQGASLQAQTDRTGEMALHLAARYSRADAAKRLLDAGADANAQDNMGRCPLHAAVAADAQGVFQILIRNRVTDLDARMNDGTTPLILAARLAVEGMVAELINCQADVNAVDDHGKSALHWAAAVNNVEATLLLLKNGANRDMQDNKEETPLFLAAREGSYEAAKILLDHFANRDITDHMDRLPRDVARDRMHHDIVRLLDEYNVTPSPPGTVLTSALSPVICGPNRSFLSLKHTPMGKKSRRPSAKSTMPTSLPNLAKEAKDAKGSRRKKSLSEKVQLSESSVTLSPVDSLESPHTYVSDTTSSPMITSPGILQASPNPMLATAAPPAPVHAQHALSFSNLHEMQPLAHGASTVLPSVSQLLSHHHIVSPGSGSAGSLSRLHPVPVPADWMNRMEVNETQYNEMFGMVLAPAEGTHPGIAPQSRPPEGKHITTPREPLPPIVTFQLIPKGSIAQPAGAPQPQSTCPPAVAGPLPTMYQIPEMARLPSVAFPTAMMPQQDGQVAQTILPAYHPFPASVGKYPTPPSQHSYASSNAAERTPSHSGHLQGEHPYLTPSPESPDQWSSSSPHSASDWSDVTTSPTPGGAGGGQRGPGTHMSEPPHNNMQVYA
Sequence of Torsin-1A-interacting protein 2 (Homo sapiens) (Q8NFQ8 whole entry, looked up): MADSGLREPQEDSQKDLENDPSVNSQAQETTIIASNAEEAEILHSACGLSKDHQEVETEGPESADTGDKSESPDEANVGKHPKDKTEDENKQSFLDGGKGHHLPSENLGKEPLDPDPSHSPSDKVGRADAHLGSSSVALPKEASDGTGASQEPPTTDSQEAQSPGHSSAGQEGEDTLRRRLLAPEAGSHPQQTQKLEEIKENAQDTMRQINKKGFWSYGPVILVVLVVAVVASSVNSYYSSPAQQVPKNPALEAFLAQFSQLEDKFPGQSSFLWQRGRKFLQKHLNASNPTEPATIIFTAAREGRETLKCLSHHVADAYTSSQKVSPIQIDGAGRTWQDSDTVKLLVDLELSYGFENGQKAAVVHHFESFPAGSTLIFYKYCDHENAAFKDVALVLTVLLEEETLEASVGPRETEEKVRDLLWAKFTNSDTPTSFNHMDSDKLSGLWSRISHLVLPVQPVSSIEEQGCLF
Sequence of Pro-neuregulin-1, membrane-bound isoform (Homo sapiens) (Q02297 whole entry, looked up, the tested form may be a part, canonical isoform): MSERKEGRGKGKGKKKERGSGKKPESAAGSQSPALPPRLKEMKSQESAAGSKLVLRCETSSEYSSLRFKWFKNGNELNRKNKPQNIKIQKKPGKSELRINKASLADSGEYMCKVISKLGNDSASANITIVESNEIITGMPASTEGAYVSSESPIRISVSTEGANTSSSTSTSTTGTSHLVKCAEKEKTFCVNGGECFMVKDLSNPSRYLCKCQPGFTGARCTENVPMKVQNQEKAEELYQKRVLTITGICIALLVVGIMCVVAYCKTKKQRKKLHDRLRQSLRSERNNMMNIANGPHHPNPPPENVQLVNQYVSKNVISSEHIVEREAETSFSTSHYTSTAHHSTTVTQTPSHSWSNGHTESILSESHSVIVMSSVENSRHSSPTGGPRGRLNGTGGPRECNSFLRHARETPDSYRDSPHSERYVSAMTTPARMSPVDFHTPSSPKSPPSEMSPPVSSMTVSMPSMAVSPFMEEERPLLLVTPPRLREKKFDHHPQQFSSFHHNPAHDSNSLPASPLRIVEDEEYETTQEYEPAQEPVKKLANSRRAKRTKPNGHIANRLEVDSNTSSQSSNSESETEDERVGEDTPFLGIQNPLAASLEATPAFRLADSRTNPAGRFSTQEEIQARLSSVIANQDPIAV

Row | Compound | composite z-score [1] | composite z-score [2] | composite z-score [3] | composite z-score [4] | composite z-score [5] | composite z-score [6] | composite z-score [7] | z-score [8] | composite z-score [9] | composite z-score [10] | composite z-score [11] | z-score [12] | z-score [13] | z-score [14] | composite z-score [15] | z-score [16] | composite z-score [17] | composite z-score [18] | composite z-score [19] | composite z-score [20]
1 | COC(=O)c1c(CC[C@@H](CO)NC(=O)N[C@H](Cn2cc(C3(O)CCCCC3)nn2)C(C)C)oc(C(C)=O)c1C(=O)OC | -0.413 | 0.945 | -0.003 | 0.815 | 0.759 | 0.759 | 1.07 | 0.324 (inactive) | 0.253 | -0.0237 | 1.57 | -0.325 (inactive) | -2.39 (inactive) | 0.0762 (inactive) | 1.12 | 1.66 (inactive) | -0.0437 | 1.86 | 1.08 | 0.0274
2 | O=C1O[C@H](c2ccccc2)[C@H](c2ccccc2)N2[C@H]1[C@@H](C(=O)O)[C@]1(C(=O)Nc3ccc(C#CC4=CCCCC4)cc31)[C@H]2c1ccc(O)cc1 | -0.261 | -0.208 | -0.0899 | 0.728 | 0.769 | 0.92 | 1.13 | -0.179 (inactive) | 0.189 | -0.121 | 1.54 | -0.206 (inactive) | -0.113 (inactive) | -0.776 (inactive) | 2.65 | -0.911 (inactive) | 0.0169 | 0.653 | 0.966 | -0.0353
3 | COC(=O)C1=CC(CCCO)=CC(C2CC2)N(C)C=C1C(=O)OC (stereo not given) | 0.0334 | -0.144 | -0.101 | -0.0269 | 0.448 | 2.06 | 0.935 | -0.327 (inactive) | -0.308 | -0.0994 | 0.723 | -1.81 (inactive) | -0.761 (inactive) | -1.62 (inactive) | 2.79 | -0.705 (inactive) | -0.117 | -0.178 | -0.752 | -0.43
4 | CC(c1ccccc1)C(O)C1C=CC2C(=O)N(c3ccccc3)C(=O)C2N1Nc1ccc([N+](=O)[O-])cc1 (stereo not given) | -0.263 | 0.031 | -0.0265 | 0.772 | 1.62 | 1.58 | 1.11 | -1.32 (inactive) | 0.745 | -0.166 | 1.07 | 0.197 (inactive) | 1.58 (inactive) | 1.78 (inactive) | 3.55 | 0.1 (inactive) | 0.0249 | 0.361 | 1.09 | -0.027
5 | COC(=O)[C@@]1(Cc2ccc(F)cc2)[C@H]2c3cc(C(=O)N4CCCC4)n(CCN4CNCC4=O)c3C[C@H]2CN1C(=O)c1ccccc1 | 0.144 | 1.56 | 0.0732 | 0.132 | 1.26 | 1.07 | 1.35 | 4.7 (inactive) | 1.26 | 0.178 | 1.2 | 0.614 (inactive) | -0.198 (inactive) | 0.316 (inactive) | 3.97 | -0.151 (inactive) | 0.459 | 0.46 | 0.842 | 0.118
6 | C=CCNC(=O)[C@H]1[C@@H]2C(=O)O[C@@H](c3ccccc3)[C@@H](c3ccccc3)N2[C@@H](c2ccc(O)cc2)[C@]12C(=O)Nc1ccc(C#CC3(O)CCCCCC3)cc12 | 0.0935 | 1.01 | -0.0293 | 0.254 | -0.459 | 0.865 | 0.718 | -0.246 (inactive) | 0.168 | 0.312 | 1.55 | -0.494 (inactive) | 0.369 (inactive) | 0.335 (inactive) | 3.03 | -1.08 (inactive) | -0.0953 | 1.09 | 0.354 | -0.0896
7 | Cc1ccc(S[C@]2(C(=O)O)CC(=O)N(C3Cc4ccccc4C3)[C@@H]2c2ccc(CO)cc2)cc1 | 0.377 | 0.477 | 0.0015 | -0.179 | -0.267 | 0.915 | 0.184 | 0.177 (inactive) | -0.117 | -0.134 | 1.04 | 0.137 (inactive) | -1.36 (inactive) | 0.448 (inactive) | 2.98 | 0.618 (inactive) | 0.126 | -0.98 | -0.472 | -0.185
8 | CO[C@]12C=C(Br)[C@@H](C[C@@H]1c1cccc(C)c1)[C@@]1(CO1)C2=O | -0.233 | 0.0322 | -0.0718 | 0.211 | -0.217 | 0.518 | 0.0046 | 1.22 (inactive) | -0.221 | -0.0708 | 0.435 | -0.354 (inactive) | -5.17 (inactive) | -1.67 (inactive) | 0.469 | -0.0461 (inactive) | -0.145 | 0.569 | 0.537 | -0.115
9 | Cc1ccccc1C(O)C1C=CC2C(=O)N(C)C(=O)C2N1N(c1ccccc1)c1ccccc1 (stereo not given) | 1.01 | -0.038 | 0.149 | 0.113 | 0.483 | -0.53 | -0.878 | -0.0079 (inactive) | 0.606 | 0.0077 | -0.437 | 0.787 (inactive) | 0.503 (inactive) | 0.753 (inactive) | -0.604 | -0.717 (inactive) | 0.756 | -0.177 | -0.899 | 0.409
10 | C=C(C)C1CCC(C(O)C2C=CC3C(=O)N(C)C(=O)C3N2N2CCCCC2)CC1 (stereo not given) | 0.207 | -0.222 | 0.118 | 0.82 | 1.62 | 1.45 | 1.24 | 1.17 (inactive) | 1.23 | 0.134 | 1.53 | 1.26 (inactive) | 0.642 (inactive) | 2.25 (inactive) | 3.04 | -0.867 (inactive) | 0.398 | 0.758 | 1.04 | 0.368
